According to the supplement of paper PMC6555819:

test system: LXRb homodimer (NR concentration 270 nM); test: PBM binding z-score (relative to random genomic background probes); higher = stronger binding; sequences stand for … in GC…GCGATTGACAGCGTAGAATGAAGG
Summary of the method: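 Ligand-free nuclear receptor dimers were bound for 1 h to custom Agilent 4×180K protein-binding microarrays. Detection used antibodies against each partner (one per run). Binding z-scores rest on regression-normalized fluorescence, with random background probes as the reference.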

Row | Sequence | PBM binding z-score
1 | CCAACTAGGTCAGAACAGGACAGTGAAGGATGAT | 0.446
2 | CATACAGGGTCAGCTAGGCCAGAGAAGGGACGGC | 0.339
3 | TGAATGACGTTATAAGATCAGGGAACGTTGCAAA | -0.245
4 | ATCTCTCGGTAACCAAGTTCAGTGAATGCCGAAC | 0.975
5 | CCTAGCAGGCCAATCTGGGTCACCCAAGGCTTGA | -0.863
6 | GCTTGTCGATCAAGGTTAAGAAAGACTAAGCTAA | -0.963
7 | ATATGTAGGTTAAGGGTCACTCAGGTTGGTTCGC | 1.2
8 | GCTGCTAGGTTAGGTTGGTCAGCTAACGGGTACG | -0.743
9 | ATCGAAAGGTCGACGAGGTGAGTGTACACCGTTT | 0.198
10 | CAAACTAGGTCACGAAAGGTCAAGGTCGAATGAC | 1.7
11 | TAGCCTAGGTCAGATGGGGCCAGTATACGCTATA | -0.069
12 | ATCGCAAGGTCGTGAGGTGAGTATACAGAAAGGC | -0.382
13 | TAGCATAGGTCATGGGCCAGTATACCACGCGAAC | 0.148
14 | TCTGCTAGGTCAGCTGGTCAGCTAACGAGCTGCC | -0.343
15 | GCTGTTAGGTCAGGTTGGTCAGCTAACGGGTACG | 0.0917
16 | TCGGCTAGGTCAGTTGGTCAGCTAACGAGCTGCC | -0.753
17 | CCCATTAGTTGACCATAAGGGCAACCGAAGCTCG | 0.614
18 | TAGCTTAGGTCATTGGGCCAGTATAGTACGCATC | 0.994
19 | CCTTACGGGGCACTGACAGGTTATAGCATTTGGA | -0.831
20 | TCGAGTAGGTTACCGATGGGGCATTCAGCTTTCT | -0.864

Row | Sequence | PBM binding z-score
21 | TCTATTAGTTGATTAGGGCATCCGAAACAGCGGA | 0.553
22 | TCTGCTAGGTCGGTTGGTCAGCTAACGAGCTGCC | 0.368
23 | CGAACTAGGTCAGAACATGACAGTGAAGGATGAT | -0.161
24 | TTACCAAGGTGAGCCGAGGTCGTTGATCCAACTC | -1.11
25 | CAAACTAGGTCACCGGAAGGTCAACGTCCGCATG | 1.1
26 | CCTACTGGGCCACGAAAAGTCATTGATTCAGTGA | -0.772
27 | AATACAGGGTCATCGTAGACCAGAGTACGCACAG | 1.2
28 | CCTTACGGGTCACTCCAGGCTATAGCATCGGAGT | -0.145
29 | CCACACAGGTGAAAGGTAACTCAGTCTGGTACGC | -0.0183
30 | TCCGACAGGTGAAGGTAACTCAGGTACGCAGTCG | -0.785
31 | ATCGATAGGTCGACGAGGTGAGTATACACCGTTT | 0.0439
32 | TAGCCTAGGTCATGCAGGCCAGTATAGTGTCGGC | -0.186
33 | CGTCCAACGTCAGAGAGGTCAGTGAATGCCGAGT | -0.287
34 | CCCTACGGGTCACTGACAGGTTATAGCATTTGGA | -0.128
35 | AGAATGAGGTTACCAAACATCAGGGAAACGCTTG | -0.323
36 | CCTACTGGGCCATTCAGAGGTGATTGATCATATG | -0.593
37 | CCTACCAGGCCAGGGTCACTCAAGCATTTCGCTT | -0.678
38 | CGAACTAGGTCATCCAGGACAATGAATACATTGA | 0.294
39 | ACTAGTTGGTGAGCTGAGGTCACACACAATTCGG | 0.277
40 | CGTCCAAGCTCAAAGGTCAGTGAAGAGATGACGG | 0.14
